ATXN viability = Viability Counterscreen for Primary qHTS for Inhibitors of ATXN expression; S2 cells (HEK-293 line with an ATXN2-luciferase reporter) viability, CellTiter-Fluor protease fluorescence, 24 h; Potency, µM (highest dose often 56.7 µM), actives largely listed as cytotoxic; hit rate 0.49% among 400,000; AID 651635, 2014; note: nearly all actives have a fitted effect of over 40% in size
HepG2 tox = qHTS for Inhibitors of TGF-b: Cytotox Counterscreen. HepG2 CAGA-GFP viability, ATP luminescence, 18 h. Potency, µM (highest dose often 46.1 µM), for inactives: at the top dose activity change, negative = cytotoxicity, actives largely listed as cytotoxic. hit rate 0.76% among 410,000. AID 588856, 2011
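CellTiter-Glo luminescence gave cytotoxicity after 18 hours at 37 degrees C. The cells were HepG2 CAGA-GFP in 1% FBS DMEM, stimulated with 500 pg/mL TGF-beta after compound addition. %Activity was normalised to no-cell wells (complete cell-killing) and DMSO (no toxicity), and curves were fitted and classified.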
RORgamma inh = qHTS for inhibitors of ROR gamma transcriptional activity; AID 2551, 2010; Drosophila S2 Gal4-RORgamma UAS-luciferase reporter, 20 h; hit rate 5.4% among 310,000; Nuclear receptor ROR-gamma (Mus musculus), P51450; Potency, µM (highest dose often 53.6 µM), without a hit: at the highest dose activity change, negative = inhibition, hits mostly inhibitors; note: % is set by controls: 0 for no effect and ±100 for the full control effect; nearly all actives have a fitted effect of over 60% in size
Target sequence (P51450 whole entry, looked up, the tested form may be a part): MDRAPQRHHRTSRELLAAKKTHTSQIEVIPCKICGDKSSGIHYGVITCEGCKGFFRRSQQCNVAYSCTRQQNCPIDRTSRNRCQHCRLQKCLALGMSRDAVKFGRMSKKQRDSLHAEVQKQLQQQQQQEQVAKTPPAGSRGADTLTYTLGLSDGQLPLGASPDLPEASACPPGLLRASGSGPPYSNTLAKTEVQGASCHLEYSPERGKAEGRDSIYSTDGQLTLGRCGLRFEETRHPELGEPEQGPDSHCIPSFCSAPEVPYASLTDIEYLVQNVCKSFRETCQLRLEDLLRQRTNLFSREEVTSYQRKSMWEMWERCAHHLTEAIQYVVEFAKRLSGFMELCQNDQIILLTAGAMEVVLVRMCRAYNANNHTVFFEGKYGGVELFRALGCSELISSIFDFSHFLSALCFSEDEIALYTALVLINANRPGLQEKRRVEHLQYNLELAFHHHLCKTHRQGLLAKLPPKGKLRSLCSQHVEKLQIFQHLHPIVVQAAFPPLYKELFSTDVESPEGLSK
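Compounds are pin-transferred onto Drosophila Schneider cells expressing a copper-inducible Gal4–ROR gamma transactivation domain fusion. After 1 hr, copper sulfate is added to 700 uM final; luciferase is read 20 hr later.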
TGFb inhibitor = qHTS for Inhibitors of TGF-b; HepG2 CAGA-GFP TGF-b/SMAD3 reporter, GFP fluorescence, 18 h; TGF-beta stimulated, 500 pg/mL final; Potency, µM (series often up to 46.1 µM), for the others: top-dose activity, negative = inhibition, most hits filed as inhibitors; hit rate 1.2% among 410,000; note: % is set by controls: 0 for no effect and ±100 for the full control effect; nearly all actives have a fitted effect of over 65% in size
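Using HEPG2 CAGA-GFP reporter cells at 1000 cells/well, we pinned test compounds, stimulated with recombinant TGF-beta (500 pg/mL final) and measured total well GFP after 18 h.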
Gal4-VP16 FLuc = VP16 counterscreen qHTS for inhibitors of ROR gamma transcriptional activity; Drosophila S2 Gal4-VP16 UAS-luciferase, luminescence, 20 h; Potency, µM (top dose mostly 53.6 µM), for inactives: at the highest dose activity, negative = inhibition, actives largely listed as inhibitors; hit rate 3.5% among 310,000;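 note: Gal4-VP16 expression switched on by copper sulfate through the metallothionein promoter; % is set by controls: 0 for no effect and ±100 for the full control effect; nearly all actives have a fitted effect of over 50% in size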
ATXN2 expr inh = Primary qHTS for Inhibitors of ATXN expression. HEK-293 ATXN2-luciferase reporter, luminescence, 24 h. Potency, µM (series often up to 57 µM), without a hit: at the highest dose activity change, negative = inhibition, hits mostly inhibitors. hit rate 0.72% among 360,000; note: % is set by controls: 0 for no effect and ±100 for the full control effect; nearly all actives have a fitted effect of over 55% in size
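ATXN2-luciferase reporter cells (luciferase flanked by upstream and downstream ATXN2 gene portions) were treated 24 h at 37 °C with compounds at up to 57 uM. SteadyGlo luminescence gave expression; GF-AFC fluorescence gave viability.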
Starred values were filed as active, the others as inactive; i = inactive; ? = inconclusive; . = not tested or not shown; ! = a repeat was not active; [ ] = dose if it differs, or a comment. The list is not random: actives were taken first. Their share in the collection is about 6.3%. Calls come from the whole dose curve; as a rule, active = well fitted curve in the direction sought with a large enough effect; inconclusive = small, poorly fitted or top-dose-only effect, or another doubt; inactive = no such curve, though single readings can be large; an effect the other way counts as inactive or inconclusive. Potency is the fitted concentration of half-maximal effect.

SMILES	ATXN viability	HepG2 tox	RORgamma inh	TGFb inhibitor	Gal4-VP16 FLuc	ATXN2 expr inh
COc1ccc(S(=O)(=O)CC2(O)CCN(C(=O)C(C)(C)C)CC2)cc1	i	4.1%	-4.8%	20.0%	-9.7%	8.2%
O=S(=O)(Nc1ccc(-n2cnnn2)cc1)c1cccc(Cl)c1	i	-3.6%	.	-1.1%	.	2.0%
Cc1nn(-c2ccccc2)c(N2CCCC2)c1/C=N/NC(=S)Nc1ccc(F)cc1	i	-6.9%	.	2.1%	.	1.8%
O=[N+]([O-])c1cccc(-c2ccc(/C=N/n3c(-c4ccccc4)n[nH]c3=S)o2)c1	?	7.9%	-26.8%	3.3%	10µM*	?
Cc1c(N=Nc2c(-c3ccc([N+](=O)[O-])cc3)[nH]n(C(N)=S)c2=O)cccc1[N+](=O)[O-]	?	-22.6%	0.708µM*	8.91µM*	?	?
CN(NC(=O)c1ccccc1)c1ncc(C(F)(F)F)cc1Cl	i	27.7%	0.7%	13.6%	-23.0%	3.0%
O=C1[C@H](Cc2ccccc2)NC/C=C\C[C@H](c2ccco2)N1Cc1ccccc1	.	1.0%	.	-7.6%	.	.
Nc1ccc(-c2cc3ccccc3oc2=O)cc1	.	-25.9%	.	12.5%	.	0.282µM*
O=C1NC(Cc2ccccc2)c2nc3ccc(Cl)cc3c(=O)n2-c2cc3ccccc3cc21 (centres undefined)	?	1.4%	.	-0.1%	.	-2.5%
Cc1ccc(S(=O)(=O)Nc2ccc(-c3csc(-c4ccccc4)n3)cc2)cc1	?	12.6µM*	-79.1%	?	?	-3.7%
COc1ccc(CNC(=O)CCCN2C(=O)c3cccnc3Oc3ccc(Cl)cc32)cc1	.	-11.3%	.	?	.	.
O=C(NCCN1CCOCC1)c1ccc2c(c1)N(Cc1c(F)cccc1Cl)C(=O)c1ccccc1S2	i	-16.3%	0.5%	?	1.2%	?
COc1ccc(C(=O)Nc2ccc(N3CCN(C)CC3)cc2)cc1	?	-3.6%	-25.2%[1.91 µM]	-2.7%	3.5%	.
O=C(Nc1ccccc1N1CCOCC1)c1ccccc1[N+](=O)[O-]	i	2.6%	21.5%	14.0%	-15.9%	-3.9%
COc1ccccc1CN1CCC2(CCNCC2)CC1	.	.	-17.0%	.	-16.1%	.
O=C(/C=C/c1ccc(F)cc1)NC(=S)N1CCN(Cc2ccccc2)CC1	i	4.5%	2.51µM*	-6.0%	7.08µM*	-12.6%
COc1ccccc1Nc1nc(-c2ccc(F)cc2)c2c(n1)-c1ccccc1OC2	i	-2.0%	.	-6.5%	.	-1.7%
Cc1ccc(/C=N/Nc2nc(Cl)c(Cl)cc2Cl)s1	i	2.6%	11.2µM*	26.7%	?	75.5%
Cc1ccc(NC(=O)COC(=O)c2ccco2)cc1	i	-3.5%	1.0%	-2.1%	9.8%	1.0%
OC(c1ccccc1)(c1ccccc1)C1CCN(C(=S)NCCc2ccccc2)CC1	i	-13.3%	12.6µM*	-18.3%	?	-20.5%
COc1ccc(/C=N/OCC(=O)Nc2cc(C)on2)cc1OC	?	20.4%	-19.2%	0.0%	-9.8%	2.0%
Cc1cccc(NC(=S)NCc2ccc(F)cc2)c1	i	-9.0%	?	-14.8%	12.6µM*	3.4%
O=C(CCl)c1ccc2[nH]c(=O)oc2c1	i	10µM*	-2.4%	?	3.0%	.
Cn1ncc(Cl)c1C(=O)Nc1ccncc1	i	-21.7%	17.4%	6.5%	4.6%	-2.6%
CCCCCn1c(=N)n(CC(O)COc2ccccc2OC)c2ccccc21 (centres undefined)	28.2µM*	-84.3%	?	11.2µM*	?	28.2µM*!
SMILES	ATXN viability	HepG2 tox	RORgamma inh	TGFb inhibitor	Gal4-VP16 FLuc	ATXN2 expr inh
CCCCCCCC(=O)Nc1ccc(C(=O)N/N=C/c2cccc([N+](=O)[O-])c2)cc1	7.94µM*	8.3%	-15.9%	-9.4%	-5.5%	?
COC(=O)c1ccccc1C(=O)N1CCc2c(cnc(C)c2CNC(=O)c2ccccc2F)C1	i	.	.	.	.	.
O=C(N/N=C/c1c(O)ccc2ccccc12)c1[nH]ncc1Br	.	-22.2%	2.51µM*	?	4.47µM*	?
COc1ncnc2c1sc1nc(-c3ccccc3)c3c(c12)CCCC3	i	-0.4%	1.9%	5.3%	-8.2%	-7.7%
CC(=O)N1CCc2cc(S(=O)(=O)N3CCc4ccccc43)ccc21	i	-32.3%	?	?	12.6µM*	-16.4%
CSc1nnc(C(C)(C)C)c(=O)n1/N=C/c1c(O)ccc2ccccc12	i	3.2%	10µM*	7.6%	?	5.5%
CCOc1ncccc1C(=O)OCC(=O)Nc1ccc(-c2nc3ccc(C)cc3s2)cc1	i	-11.6%	0.398µM*	-2.9%	?	2.3%
O=c1oc2ccccc2cc1-c1nc(-c2ccccc2)no1	i	0.3%	11.2µM*	0.0%	8.91µM*	34.4%
CCN(CC)C(=O)c1[nH]cnc1C(=O)NCC(=O)OCc1ccccc1	i	-2.5%	-22.5%	-0.4%	2.3%	0.1%
COc1cc(NC(=O)CSc2nccn2C)cc(OC)c1OC	i	-11.8%	.	-0.7%	.	9.6%
CCc1ccc(CN(Cc2cn[nH]c2-c2ccc(OC)cc2)C(=O)Nc2ccc(C)c(F)c2)cc1	.	-42.6%	.	10µM*	.	.
CN(C)C(=O)c1ccc(-c2ccc3ncnc(NCc4ccccc4)c3c2)cc1	.	.	23.3%	.	11.6%	.
Cc1cccc(NC(=S)NC(C)(C)CC(C)(C)C)c1	i	-7.9%	2.24µM*	?	8.91µM*	?
COc1ccc(C(=O)Oc2cccc(/C=N/NC(N)=S)c2)cc1	i	-16.1%	15.8µM*	8.9%	10µM*	.

Compound activity as filed in PubChem BioAssay.
